The structures appear in SMILES notation. The panel holds about 83,000 compounds, 20% with a hit somewhere; the sample as a whole holds those more often.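 The endpoint reported here, percent growth, reads 100 for growth as untreated, 0 for no net growth and -100 for all cells dead.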 A number with no mark means an inactive call. Activity calls are given as the source filed them. The calls were made as follows: active = growth percent below 10; inactive = the rest.

The subject of the assay is COLO 205 colon. Put plainly: NCI-60 one-dose screen, 48 h (100 = growth as untreated, 0 = no growth, -100 = all killed). Conditions: 10 µM unless noted.
Turning to `O=C(NN1C(=O)/C(=C/C=C/c2ccc([N+](=O)[O-])o2)SC1=S)c1ccccc1O`, the growth is -82.1% (active). As for `COc1ccc(-c2nc3cc(C)ccc3n2CC(=O)N=Nc2c(O)[nH]c3ccc(Cl)cc23)cc1`, the figure is -39.7% (active); as for `COC1=C[C@]23CCC(=O)N2CCc2cc4c(cc2[C@@H]3[C@@H]1OC(=O)[C@H](C)O)OCO4`, 28.4%; as for `Cc1sc2c(c1C)C(c1ccc(Cl)cc1)=N[C@@H](CC(=O)NCCCCCNC(=O)COc1ccc(C3CCC(=O)NC3=O)cc1)c1nnc(C)n1-2` (stereo partly specified), -61.7% (active).

On to `N/C(=N\c1nc2ccccc2s1)NC(=O)Nc1ccc(Cl)cc1Cl`, for which the growth was -87.7% (active). As for `CC1=C(C#N)C2=NNCC(c3ccccc3)=NN2C(c2ccccc2)=C1`, the figure is 113%.

Source of the values: PubChem BioAssay (NCI).
